Pin1 inh = inhibitors of human Pin1; Potency, µM (doses to about 115 µM), without a hit: top-dose activity, negative = inhibition, usual class: inhibitors; Pin1 FP peptide displacement, HiFluor488, 10 min; AID 504891; 0.009% of 390,000 active; Q13526; active = well fitted inhibition curve with a large enough effect in the polarisation, with a control signal flat, not every such curve was filed as active; inconclusive = small, poorly fitted or top-dose-only effect, or effect the other way, or a change in a side signal; inactive = no such curve, though single readings can be large or run the other way; the % refers to the polarisation; note: potency is the fitted concentration of half-maximal effect
Target sequence (Q13526 whole entry, looked up): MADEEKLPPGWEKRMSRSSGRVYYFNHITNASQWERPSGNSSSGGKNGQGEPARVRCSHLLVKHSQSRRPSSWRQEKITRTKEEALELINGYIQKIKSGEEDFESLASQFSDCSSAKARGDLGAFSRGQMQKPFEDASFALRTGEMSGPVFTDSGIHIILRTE
PGK inhibitor = T. brucei PGK inhibition | 0.043% of 380,000 active | PGK/GAPDH coupled, Kinase-Glo luminescence, 60 min | Potency, µM (titrated, usually from 57.5 µM), for inactives: top-dose activity change, negative = inhibition, actives largely listed as inhibitors; note: potency is the fitted concentration of half-maximal effect; nearly all actives have a fitted effect of over 60% in size
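Luminescent ATP detection (Kinase-Glo Plus) follows a 60-minute room-temperature incubation, with wells lacking PGK as controls. Buffer: 100 mM TEA (pH 7.6), 5 mM MgCl2, 0.01% Tween-20. Coupling enzyme GAPDH (100 nM final) supplies unstable 1,3-BPG in-well.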
PI5P4Ka inh = PI5P4K alpha (human) kinase inhibition; P48426; 1.2% of 330,000 active; max response, %; AID 652105; PI5P4Kalpha enzyme, ADP-Glo luminescence, 60 min; stronger effect = lower value; active = max response of -50% or lower; inconclusive = between -30% and -50%; inactive = -30% or higher; note: value at the top dose of about 77 µM
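Single end-point luminescence (ADP-Glo) quantified ADP from PI5P4Kalpha turnover; ATP 5 microM final, 1 h at RT, 0.1% CHAPS and 0.28 mM EGTA in HEPES pH 7.4.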
Tb PFK inh = T. brucei PFK enzyme inhibition; AID 485367; O15648; T. brucei PFK, ADP-Glo luminescence; 0.17% of 330,000 active; Potency, µM (top dose mostly 57.5 µM), inactives show at the highest dose activity, negative = inhibition, actives largely listed as inhibitors;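 note: potency is the fitted concentration of half-maximal effect; 0% = uninhibited 1x PFK enzyme wells and -100% = no-enzyme wells; nearly all actives have a fitted effect of over 60% in size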
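PFK 1.25 nM, F6P 0.5 mM, ATP 0.1 mM, 0.1 M TEA pH 8.0, 5 mM MgCl2, 0.01% Tween20, 0.1% BSA; 45 min RT. ADP-Glo readout. qHTS titration up to 57 uM; curves fitted, compounds curve-classed.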
PI4K2A block = PI4K2A (human) kinase inhibition; activity change, negative = inhibition, % at 76.9 µM; 0.13% of 420,000 active; purified PI4K2A, ADP-Glo luminescence, 1 h; stronger effect = lower value; in the data active = activity change below about -50%; inconclusive = mostly about -30% to -49%;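 note: -100% = wells without enzyme as full effect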
Target sequence (Q9BTU6 whole entry, looked up): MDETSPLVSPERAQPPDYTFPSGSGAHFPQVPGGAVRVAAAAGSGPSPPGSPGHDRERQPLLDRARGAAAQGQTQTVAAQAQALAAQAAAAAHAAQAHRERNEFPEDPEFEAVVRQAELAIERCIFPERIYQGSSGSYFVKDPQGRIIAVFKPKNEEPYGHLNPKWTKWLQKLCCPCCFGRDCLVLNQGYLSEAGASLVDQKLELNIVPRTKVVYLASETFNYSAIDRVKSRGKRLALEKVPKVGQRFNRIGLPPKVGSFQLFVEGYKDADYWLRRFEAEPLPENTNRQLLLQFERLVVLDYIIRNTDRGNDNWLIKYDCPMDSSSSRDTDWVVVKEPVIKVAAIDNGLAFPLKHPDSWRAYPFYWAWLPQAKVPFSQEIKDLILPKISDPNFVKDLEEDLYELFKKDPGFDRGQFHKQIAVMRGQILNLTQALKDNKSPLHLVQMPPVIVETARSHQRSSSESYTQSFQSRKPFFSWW
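ADP-Glo luminescence measured ADP generated by PI4K2A enzyme (4 ug/mL before mixing) with 1.2 mM PI substrate (pre-mix) and 300 microM ATP (pre-mix). Tris pH7.5 buffer with MgCl2, Triton X-100; 1 h reaction at ambient temperature.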
An asterisk follows results filed as active; i = inactive; ? = inconclusive; nt = not tested or not shown. The entries come from a sample that favours hits as a whole. Unless noted, calls come from the whole dose curve; as a rule, active = well fitted curve in the direction sought with a large enough effect; inconclusive = small, poorly fitted or top-dose-only effect, or another doubt; inactive = no such curve, though single readings can be large; an effect the other way counts as inactive or inconclusive. Unless noted, % is set by controls: 0 for no effect and ±100 for the full control effect.

SMILES	Pin1 inh	PGK inhibitor	PI5P4Ka inh	Tb PFK inh	PI4K2A block
COc1ccc(N=C2S/C(=C\c3ccc(OC(C)C(=O)O)c(OC)c3)C(=O)N2CCc2c[nH]c3ccccc23)cc1 (stereo not drawn)	nt	-7%	-54*	-6%	-2
CCCCNC(=S)N/N=C/c1ccc(C#N)cc1	?	-25%	-73*	2%	-2
CC(NC(=O)CN1c2cccc3cccc(c23)S1(=O)=O)c1ccccc1 (stereo not drawn)	nt	3%	-28	nt	-3
O=C(/C=C/c1ccc(O)cc1)c1ccccc1	1%	?	-8	-26%	-75*
Cc1ccc(S(=O)(=O)NC(N)=NCCC[C@@H](N)C(=O)Nc2cc(C(F)(F)F)ccc2Cl)cc1	0%	nt	nt	nt	nt
CC1=Nc2ccc(C)cc2/C1=C/c1c(N)n2c(S(=O)(=O)C(C)C)nsc2nc1=O	-14%	-3%	-85*	2%	-8
O=C(/C=C/c1ccccc1)Nc1cccc(C(=O)O)c1	6%	-1%	-13	-6%	-8
O=C(CN1CCN(c2ccccc2)CC1)NC(=O)NCc1ccco1	-1%	0%	-8	1%	1
O=c1c(O)c(-c2ccccc2)oc2cc(O)cc(O)c12	0%	i	?	12%	-1
CC[N+](CC)(CC)CCOC(=O)C(C1CCCC1)C1CCCC1	nt	nt	nt	nt	0
O=S(=O)(Nc1nc(-c2sccc2Cl)cs1)c1cc(Cl)ccc1Cl	nt	-19%	-50*	0%	-12
Nc1ccc(C(=O)OCC(O)CO)cc1 (stereo not drawn)	nt	nt	nt	nt	4
N#C/C(=C\c1ccc2c(c1)OCO2)C(N)=S	4%	4%	-6	-1%	1
COc1ccc2[nH]c3c(c2c1)CCN[C@]31C(=O)N(Cc2cn(Cc3ccccc3)nn2)c2ccc(F)cc21	nt	nt	nt	nt	-21
CS(=O)(=O)c1ccc(-c2cn3ccccc3n2)cc1	nt	nt	nt	nt	-7
O=c1[nH]n2c(=O)c3c([nH]c2c1N=Nc1cccc(Cl)c1)CCC3	?	-9%	-58*	?	2
O=C(O)/C=C/C(=O)Nc1cccc2cccnc12	-5%	-7%	-3	9%	-4
O=C(Nc1ccccc1)Nc1ccc(O)c2ccccc12	-2%	i	-52*	nt	-27
C=CCn1c(CSCc2ccc(Cl)cc2Cl)nnc1SCC(=O)Nc1ccc(C(=O)O)cc1	-5%	-8%	-74*	0%	-4
COc1cc(N)c2ncccc2c1SC	nt	-5%	-7	nt	-11
Cc1cnc(CNC(=O)CC2C(=O)NCCN2Cc2ccccc2C(F)(F)F)cn1 (stereo not drawn)	?	-9%	0	3%	-61*
CCCCCn1ncc2c3sc(C)cc3n(C)c2c1=O	-1%	nt	nt	nt	nt
CC1(C)CC(=O)C2=C(C1)OC(N)=C(C#N)C2c1cc2c(cc1[N+](=O)[O-])OCO2 (stereo not drawn)	nt	i	-80*	-13%	-1
O=c1c(-c2ccco2)nc2ccccc2n1C(CCc1ccccc1)c1nc2ccccc2[nH]1 (stereo not drawn)	nt	nt	-73*	nt	-10
Cc1noc(C)c1-c1ccc2ncnc(NCc3ccc(C(F)(F)F)o3)c2c1	-7%	nt	nt	nt	nt
SMILES	Pin1 inh	PGK inhibitor	PI5P4Ka inh	Tb PFK inh	PI4K2A block
COc1ccc(C(=O)Nc2cccc(/C=C(\CCC(=O)O)c3nc4ccccc4s3)c2)cc1	nt	-21%	-56*	5%	-8
COC(=O)C12C=C3CC(C)=C3C(=O)N1Cc1[nH]c3ccccc3c1C2 (stereo not drawn)	nt	nt	nt	nt	-8
Cn1ccc(-c2ccccc2)n1	-1%	i	2	0%	-4
COC(=O)[C@]12C[C@H](CC(=O)N3CCCCC3)C(=O)N(CCC3=CCCCC3)C1=C[C@H](C1CCCC1)O[C@@H]2C	nt	nt	nt	nt	-2
CC(=O)Nc1cccc(-c2cc(NC=O)c3ncc(-c4ccc(C(C)=O)cc4)n3c2)c1	nt	nt	-51*	nt	-4
COc1ccc(/C=C2/SC(=S)NC2=O)cc1OCc1ccccc1	10%	i	-75*	-1%	-2
Cc1cc(C(=O)NCc2ccco2)c2ccccc2n1	-1%	-4%	-6	-4%	-4
Cc1ccc2nc(NC(=O)COC(=O)c3ccco3)sc2c1	5%	-6%	-11	nt	-1
CSc1nsc2nc(=O)c(/C=C3\C=Nc4ccccc43)c(N)n12	?	-12%	-56*	8%	-6
COC(=O)C1=C(C)N(CCCC(=O)O)C(=O)NC1c1ccc(OC)cc1 (stereo not drawn)	-4%	0%	-62*	nt	0
COc1ccc(/C=C2/SC(=S)N(NS(=O)(=O)c3ccccc3)C2=O)cc1	?	-3%	?	1%	-6
O=C1NC(=S)/C(=C\c2ccc(-c3ccccc3Cl)o2)S1	?	-24%	-69*	-1%	-5
Cc1ccc(/C=C/C(=O)N2CCN(S(=O)(=O)c3ccc(C)c(C)c3)CC2)o1	33%	i	-74*	?	-21
C/C(=N\NC(=O)Cc1cccn1C)c1ccco1	3%	-1%	-8	-3%	-5
O=C(NC1CCCCC1)C(c1cccc2ccccc12)n1c(=O)c(-c2ccco2)nc2ccccc21 (stereo not drawn)	nt	nt	-82*	nt	-14
O=C1NC(=S)S/C1=C/c1ccc(Oc2cnccn2)cc1	?	-1%	-78*	-7%	3
COc1ccc(C(=O)NCC(=O)OCC(=O)Nc2sccc2C#N)cc1OC	28%	-12%	-58*	9%	-9
COc1cccc(C2c3c(ncn(Cc4cccs4)c3=N)Oc3ccc4ccccc4c32)c1 (stereo not drawn)	27%	nt	nt	nt	nt
O=C1C=CC2=C3c4cc(O)c(O)cc4CC3(O)COC2=C1O (stereo not drawn)	?	2.8µM*	-90*	nt	?
CCC(NC(=O)NCc1ccccc1)(C(F)(F)F)C(F)(F)F	11%	i	3	2%	2
CCOC(=O)c1sc(NC(=O)C2=COCCO2)c(C#N)c1C	6%	-6%	-4	27%	-4
COc1cc(/C=C/C(=O)c2c(O)cc(C)oc2=O)cc(OC)c1O	?	-9%	2	-3%	-1
O=C(NNC(=O)c1cccc(-n2cccc2)c1)c1ccc(F)cc1	?	-8%	-68*	?	-14
Cc1ccsc1/C=C1\CCc2ccccc2C1=O	?	?	?	-25%	-75*
Cn1cncc1CNc1ncnc2ccc(-c3ccc4c(c3)OCO4)cc12	0%	nt	nt	nt	nt
O=C(CSc1ccc(-c2ccco2)nn1)c1cccc([N+](=O)[O-])c1	?	5%	-64*	-4%	-29
Cc1cc(-c2n[nH]c(=S)n2N=Cc2ccc(-c3ccccc3)cc2)n[nH]1	nt	nt	nt	nt	-2

Bioassay records as filed in PubChem BioAssay.
